Test results: PubChem BioAssay (Tox21)
Where “and” joins values, the source holds several entries; their conditions need not be identical. Equal values may be shown once. Inconclusive results are not listed. Calls of active or inactive are those of the source. Unless noted, calls come from the whole dose curve; as a rule, active = well fitted curve in the direction sought with a large enough effect in the repeat runs; inconclusive = weak or mixed curves; inactive = flat fitted curve, though single readings scatter.

Legend:
[1] = qHTS assay to test for compound auto fluorescence at 535 nm (green) in HEK293 cells (AID 720680)
[2] = qHTS assay to test for compound auto fluorescence at 460 nm (blue) in HEK293 cell free culture (AID 720681); note: potency is the fitted concentration of half-maximal effect
Method in brief: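 Blue fluorescence (Ex 405/Em 460 nm, triamterene-equivalent) was read immediately after pin transfer of compound or DMSO into medium (DMEM, 10% FBS) without cells.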

[3] = qHTS assay to test for compound auto fluorescence at 535 nm (green) in HEK293 cell free culture (AID 720682)
Method in brief: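 No cells present: wells hold DMEM supplemented with 10% FBS, into which compound or vehicle is pinned. Green emission is then recorded (485 nm excitation, 535 nm emission) and scaled to fluorescein.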

[4] = qHTS assay to test for compound auto fluorescence at 590 nm (red) in HEK293 cell free culture (AID 720683)
Method in brief: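 Red-channel autofluorescence of compounds in culture medium (DMEM, 10% FBS), no cells, measured at 540/590 nm. Rose Bengal sodium is the reference fluorophore for equivalence.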

[5] = qHTS assay to test for compound auto fluorescence at 460 nm (blue) in HepG2 cell free culture (AID 720685); note: potency is the fitted concentration of half-maximal effect
Method in brief: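 Cell-free plates of MEM plus 10% FBS received 23 nL compound or DMSO vehicle; blue-channel (405/460 nm) intensity scored against triamterene as reference fluorophore.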

[6] = qHTS assay to test for compound auto fluorescence at 535 nm (green) in HepG2 cell free culture (AID 720686)
[7] = qHTS assay to test for compound auto fluorescence at 460 nm (blue) in HepG2 cells (AID 720687); note: potency is the fitted concentration of half-maximal effect
Method in brief: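 Blue-channel autofluorescence (Ex/Em 405/460 nm, triamterene-equivalent) was measured after 1 hr compound exposure at 37 C, 5% CO2. Cells were HepG2, plated overnight at 37 C in MEM plus 10% FBS.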

[8] = molecular target: Glucocorticoid receptor (Homo sapiens) (UniProt P04150); test: qHTS assay to identify small molecule agonists of the glucocorticoid receptor (GR) signaling pathway (AID 720691; active = well fitted activation curve with a large enough effect in the signal ratio in the repeat runs, not every such curve was filed as active; the % refers to the signal ratio)
Glucocorticoid receptor (Homo sapiens), sequence (P04150 whole entry, looked up): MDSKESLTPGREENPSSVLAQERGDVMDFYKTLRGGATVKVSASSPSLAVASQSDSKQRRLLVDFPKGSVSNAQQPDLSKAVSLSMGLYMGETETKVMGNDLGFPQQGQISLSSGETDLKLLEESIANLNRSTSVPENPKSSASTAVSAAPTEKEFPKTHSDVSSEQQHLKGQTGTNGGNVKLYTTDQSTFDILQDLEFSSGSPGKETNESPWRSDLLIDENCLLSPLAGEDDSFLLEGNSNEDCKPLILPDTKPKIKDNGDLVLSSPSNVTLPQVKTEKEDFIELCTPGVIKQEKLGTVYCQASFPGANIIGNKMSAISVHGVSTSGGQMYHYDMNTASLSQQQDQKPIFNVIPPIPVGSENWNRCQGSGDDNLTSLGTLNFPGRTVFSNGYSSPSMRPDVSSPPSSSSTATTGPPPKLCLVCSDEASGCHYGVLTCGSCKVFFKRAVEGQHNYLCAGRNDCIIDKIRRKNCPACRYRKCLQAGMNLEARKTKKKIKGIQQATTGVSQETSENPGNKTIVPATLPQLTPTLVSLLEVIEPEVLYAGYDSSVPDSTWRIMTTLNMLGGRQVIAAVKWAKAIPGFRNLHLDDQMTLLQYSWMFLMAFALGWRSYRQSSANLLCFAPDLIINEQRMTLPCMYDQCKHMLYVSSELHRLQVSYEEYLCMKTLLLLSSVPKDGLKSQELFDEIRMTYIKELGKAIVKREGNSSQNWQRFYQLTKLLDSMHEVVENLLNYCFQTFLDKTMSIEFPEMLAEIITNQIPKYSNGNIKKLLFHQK
Method in brief: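 HeLa GR-bla reporter line; cells pre-incubated 4 h, compound in DMSO 18 h at 37 C; LiveBLAzer B/G FRET substrate 2 h RT; fluorescence intensity read-out.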

[9] = molecular target: Glucocorticoid receptor (Homo sapiens) (UniProt P04150); test: qHTS assay to identify small molecule antagonists of the glucocorticoid receptor (GR) signaling pathway (AID 720692; active = well fitted inhibition curve with a large enough effect in the signal ratio in the repeat runs, not every such curve was filed as active; the % refers to the signal ratio)
Method in brief: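 Read-out: beta-lactamase FRET substrate fluorescence, 2 h at room temperature, in HeLa cells stably carrying a GRE-driven bla reporter. Compounds were co-incubated with 5 nM dexamethasone agonist (final) for 18 h at 37 C.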

[10] = qHTS assay to test for compound auto fluorescence at 590 nm (red) in HepG2 cell free culture (AID 720684)
Method in brief: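 No cells present: MEM + 10% FBS only. Compound pinned in, red label read (540/590 nm). Activity = fluorescence equivalent to Rose Bengal sodium.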
% is set by controls: 0 for no effect and ±100 for the full control effect; tags give direction and shape of the fitted curve or compound fluorescence and quenching.

O=C1NCC2(CCN(CCc3ccccc3)CC2)O1
inactive: Potency [1] | Potency [2] | Potency [3] | outcome [4] | Potency [5] | Potency [6] | Potency [7] | Potency [8] | Potency [9]

COc1nc(C)nc(Cl)c1NC1=NCCN1
inactive: fluorescence, % of fluorescein [1] -0.014% [at 18.6 µM] | fluorescence, % of fluorescent control [2] 0.165% [at 18.6 µM] | activity change [3] 0.0521% [at 18.6 µM, active compounds read high] | fluorescence, % of fluorescent control [4] 0.101% [at 18.6 µM] | fluorescence, % of fluorescent control [5] 0.0137% [at 18.6 µM] | fluorescence, % of fluorescein control [6] 0.0146% [at 18.6 µM] | fluorescence, % of fluorescent control [7] 0.0089% [at 18.6 µM] | Potency [8] | Potency [9]

Cc1cccc2n[nH]nc12
inactive: Potency [1] | Potency [2] | Potency [3] | outcome [4] | Potency [5] | Potency [6] | Potency [7]

COC(=O)c1cccc(C(=O)OC)c1
inactive: Potency [1] | Potency [3] | outcome [4] | outcome [10] | Potency [5] | Potency [6] | Potency [7]

CN1C(=O)c2ccc([N+](=O)[O-])cc2C1=O
inactive: Potency [1] | Potency [2] | Potency [3] | outcome [4] | Potency [5] | Potency [6] | Potency [7]

Cc1ccc(S(=O)(=O)Oc2ccc(N=Nc3ccc(-c4ccc(N=Nc5c(O)ccc6cc(S(=O)(=O)O)cc(S(=O)(=O)O)c56)c(C)c4)cc3C)cc2)cc1
inactive: Potency [1] | Potency [2] | Potency [3] | outcome [4] | Potency [5] | Potency [6] | Potency [7] | Potency [8]

CCC(CO)(CO)COCC(CC)(CO)CO
inactive: Potency [1] | Potency [2] | Potency [3] | outcome [4] | Potency [5] | Potency [6] | Potency [7] | Potency [8]

Cc1cc(OCCOCC[N+](C)(C)Cc2ccccc2)ccc1C(C)(C)CC(C)(C)C
inactive: Potency [1] | Potency [2] | Potency [3] | outcome [4] | Potency [5] | Potency [6] | Potency [7]

CCN(CC)c1ccc2c(C)cc(=O)oc2c1
active: Potency [2] 39.8 µM | Potency [5] 35.5 µM [fluorescent] and 39.8 µM [fluorescent] | Potency [7] 39.8 µM [fluorescent]
inactive: Potency [1] | Potency [3] | outcome [4] | Potency [6]

CCOC(=O)C(C)C(C)=O (stereo not given)
inactive: Potency [1] | Potency [2] | Potency [3] | outcome [4] | Potency [5] | Potency [6] | Potency [7] | Potency [8]

CCCOC(=O)c1cc(O)c(O)c(O)c1
inactive: Potency [1] | Potency [2] | Potency [3] | outcome [4] | Potency [5] | Potency [6] | Potency [7] | Potency [8] | Potency [9]

Cc1scc2c1N(C(=O)CN1CCN(C)CC1)c1ccccc1NC2=O
inactive: Potency [1] | Potency [3] | outcome [4] | Potency [5] | Potency [6] | Potency [7]

C1COC(NC(C2CC2)C2CC2)=N1
inactive: Potency [1] | Potency [3] | outcome [4] | Potency [5] | Potency [6] | Potency [7]

BrC1CCC(Br)C(Br)CCC(Br)C(Br)CCC1Br (stereo not given)
inactive: Potency [1] | Potency [3] | outcome [4] | outcome [10] | Potency [5] | Potency [6] | Potency [7]

CCN(CC)C(=O)Nc1ccc(OCC(O)CNC(C)(C)C)c(C(C)=O)c1 (stereo not given)
inactive: Potency [1] | Potency [3] | outcome [4] | outcome [10] | Potency [5] | Potency [6] | Potency [7] | Potency [8] | Potency [9]

O=C(OCc1ccccc1)c1ccc(O)cc1
inactive: Potency [1] | Potency [3] | outcome [4] | outcome [10] | Potency [5] | Potency [6] | Potency [7] | Potency [8] | Potency [9]

CC(C)CCOCc1ccccc1
inactive: Potency [1] | Potency [3] | outcome [4] | outcome [10] | Potency [5] | Potency [6] | Potency [7] | Potency [8] | Potency [9]

NC12CC3CC(CC(C3)C1)C2
inactive: Potency [1] | Potency [3] | outcome [4] | outcome [10] | Potency [5] | Potency [6] | Potency [7] | Potency [8] | Potency [9]

CCCCCCCCCCCCCC[P+](CCCC)(CCCC)CCCC
inactive: Potency [1] | Potency [3] | outcome [4] | outcome [10] | Potency [5] | Potency [6] | Potency [7]

CC(=O)OCC1=C(C(=O)O)N2C(=O)[C@@H](NC(=O)Cc3cccs3)[C@H]2SC1
inactive: Potency [1] | Potency [3] | outcome [4] | outcome [10] | Potency [5] | Potency [6] | Potency [7] | Potency [8] | Potency [9]

Cc1cc(C(C)(C)C)c(O)c(C(C)(C)C)c1
inactive: Potency [1] | Potency [3] | outcome [4] | outcome [10] | Potency [5] | Potency [6] | Potency [7] | Potency [8]
